Laboratory results reported in PubChem BioAssay (NCATS).
Inconclusive results are not listed. Where a call stands in place of a potency, no number is given. Active and inactive are the calls of the source. The call rests on the fitted dose curve; in most records, active means well fitted inhibition curve with a large enough effect; inconclusive means small, poorly fitted or top-dose-only effect; inactive means flat fitted curve, though single readings scatter.

Assay: P-glycoprotein substrates identified in KB-8-5-11 adenocarcinoma cell line, qHTS therapeutic library screen (AID 1346987); further: nearly all actives have a fitted effect of over 65% in size
Details: KB-8-5-11 (P-gp overexpressing) viability, CellTiter-Glo, 72 h; series mostly up to 44.5 µM
How it was run: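 Luminescence from CellTiter-Glo, read 5 min after addition, quantified survival of KB-8-5-11 (P-gp-overexpressing) cells exposed to compounds for 72 h. AC50 was derived from concentration-response curves.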
Potency means the concentration at half of the fitted maximal effect.

Row | Structure (SMILES) | Potency
1 | O=c1ccn([C@@H]2O[C@H](CO)[C@@H](O)[C@H]2O)c(=O)[nH]1 | inactive
2 | CC(=O)OC[C@@]12[C@H](O)C[C@@H](C)[C@]3(C[C@@H](c4ccoc4)OC3=O)[C@H]1C[C@H](O)C[C@]21CO1 | inactive
3 | CC1(C)CC2C(C1)C1(C)CCC13OC3(CO)C2O (stereo not given) | inactive
4 | COc1cc2c(cc1OC)CN(C(=O)[C@@H](NCc1ccncc1)C(C)(C)C)CC2 | inactive
5 | CC1=CC(=O)CC(C)(C)C1(O)CCC(C)O (stereo not given) | inactive
6 | CCN(CC)CCOc1ccc(-c2nc3cc(Cl)ccc3s2)cc1 | 18.4 µM (active)
7 | COc1ncc(-c2ccc3c(Nc4cc(Oc5cc(F)cc(F)c5)cc(C(=O)O)c4)c(S(=O)(=O)NC4CC4)cnc3c2)c(OC)n1 | inactive
8 | C/C=C/C=C/C=C/C(=O)O[C@@H]1C=C(CO)C(O)(C(=O)O)[C@@]2(C)CCCC(C)(C)[C@H]12 (stereo not given in full) | inactive
9 | C=C1C[C@]23C[C@H]1CC[C@H]2[C@@]12C=C[C@H](O)[C@@](C)(C(=O)O1)[C@H]2[C@@H]3C(=O)O | inactive
10 | CCC(C)C(=O)O[C@@H]1[C@@H](O)[C@@H](O[C@H]2O[C@H](CO)[C@@H](O)[C@H](O)[C@H]2O)O[C@H](CO)[C@H]1O (stereo not given in full) | inactive
11 | COC(=O)C1(Cc2ccc(O)cc2)OC(=O)C(OC)=C1c1ccc(O)cc1 (stereo not given) | inactive
12 | CC12CCC3c4ccc(O)cc4CCC3C1CCC2OC1OC(C(=O)O)C(O)C(O)C1O (stereo not given) | inactive
13 | C=C1CC2C3(C)C(O)CC(=O)C(C)(C)C3C(OC(C)=O)C(OC(C)=O)C2(C)C2C(=O)OC(C)(C(=O)OC)C(=O)C12C (stereo not given) | inactive
14 | CCn1c2ccccc2c2cc(CNC)ccc21 | inactive
15 | C[C@@H]1O[C@@H](OC[C@H]2O[C@@H](OCCc3ccccc3)[C@H](O)[C@@H](O)[C@@H]2O)[C@H](O)[C@H](O)[C@H]1O | inactive
16 | O=C(O)Cc1nn(Cc2nc3cc(C(F)(F)F)ccc3s2)c(=O)c2nccnc12 | inactive
17 | COc1ccc(C2=CC(=O)OC2Cc2ccc(O)cc2)c(O)c1 (stereo not given) | inactive
18 | CN1C(=O)c2ccccc2NC(=O)[C@]12O[C@@H]2c1cccc(O)c1 | inactive

Row | Structure (SMILES) | Potency
19 | OC[C@H]1O[C@@H](OC(CCCCc2ccc(O)cc2)CCc2ccc(O)cc2)[C@H](O[C@@H]2OC[C@](O)(CO)[C@H]2O)[C@@H](O)[C@@H]1O (stereo not given in full) | inactive
20 | COc1ccc2c3c1O[C@H]1C[C@@H](O)C=C[C@@]31CCN(C)C2 | inactive
21 | C[C@@H]1C[C@H]2[C@@H]3CCC4=CC(=O)C=C[C@]4(C)[C@@]3(F)[C@@H](O)C[C@]2(C)[C@@]1(O)C(=O)COP(=O)(O)O | inactive
22 | C(#Cc1cccc(CN2CCOCC2)c1)CCN1CCCCC1 | inactive
23 | OC[C@H]1O[C@@H](n2cnc3c2NC=NC[C@H]3O)C[C@@H]1O | inactive
24 | COc1cc2c(cc1O)C1(OC)Cc3ccc4c(c3C1N(C)CC2)OCO4 (stereo not given) | inactive
25 | O=S(=O)(Nc1ccc(C(O)(C(F)(F)F)C(F)(F)F)cc1)c1cccs1 | inactive
26 | COC12CC3C(C(C)C1=CC(=O)O2)C(O)C(OC(C)=O)C1C(C)(C)C(OC(C)=O)CCC31C (stereo not given) | inactive
27 | C=C1CC[C@H]2[C@@](C)(CCC(O)[C@@]2(C)CO)[C@@H]1C/C=C(/C(=O)O)C(O)CO (stereo not given in full) | inactive
28 | COc1cc(/C=C/C(=O)OC(C)(C)C(OC2OC(CO)C(O)C(O)C2O)C(=O)OCc2ccc(OC3OC(CO)C(O)C(O)C3O)cc2)ccc1O (stereo not given) | inactive
29 | C[C@H]1[C@H](C)CC[C@]2(C(=O)O)CC[C@]3(C(=O)O)C(=CCC4[C@@]5(C)CC[C@H](O[C@@H]6O[C@H](C)[C@@H](O)[C@H](O)[C@H]6O)C(C)(C)C5CC[C@]43C)[C@H]12 (stereo not given in full) | inactive
30 | CCC(C)/C=C(C)/C=C/C1=CC2=C(Cl)C(=O)C(C)(OC(C)=O)C(=O)C2=CN1CCCC(=O)O (stereo not given) | inactive
31 | C=C1CC[C@H]2[C@@H](/C=C(\C)C(=O)[C@@]3(OC(C)=O)C[C@H](C)[C@H](OC(C)=O)[C@@H]3[C@H]1OC(C)=O)C2(C)C | inactive
32 | CCc1ccc2c(c1)N(CC(C)CN(C)C)c1ccccc1S2 (stereo not given) | 25.9 µM (active)
33 | CC1CCC2C(C)(C)CC(C)(CO)C2(O)C1C(=O)O (stereo not given) | inactive
34 | C/C=C(/C)C(=O)O[C@H]1C=C(C)C[C@H](OC(=O)c2ccc(O)cc2)C2[C@](O)(C(C)C)CC[C@@]21C (stereo not given in full) | inactive
35 | COC(=O)C12C(=O)C(C)=C(O)C1(C)C(C)=CC1C34CCC(OC3=O)C(C)(C)C4CCC12C (stereo not given) | inactive
